Compound activity deposited in PubChem BioAssay by National Center for Advancing Translational Sciences (NCATS).
Only some compounds are listed: those with a hit (about 2% of all), similar ones and a draw of the others.
aSyn rescue: rescues yeast growth from alpha-synuclein toxicity; AID 652106; actives 0.14% (n = 370,000); Yeast expressing alpha-synuclein, growth rescue, BacTiter-Glo, 24 h; Potency, µM (titrated, usually from 46.1 µM), for the others: at the highest dose growth rescue (activation), actives largely listed as activators; note: potency is the fitted concentration of half-maximal effect; % of control where 0% means no effect; nearly all actives have a fitted effect of over 65% in size
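Screening used galactose-induced yeast with toxic alpha-synuclein levels, exposed to compound for 24 hr at 30 deg C. Cell growth, read with BacTiter-Glo luminescence, gave the measured signal.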
FUS yeast rescue: rescues growth of FUS-expressing yeast. Potency, µM (highest dose often 76.6 µM), hits mostly activators. actives 0.24% (n = 390,000). AID 1347120. S. cerevisiae FUS-expressing, growth rescue, OD600, 24 h;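 note: potency is the fitted concentration of half-maximal effect; plate controls were DMSO vehicle for no effect and reference control for full effect; nearly all actives have a fitted effect of over 55% in size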
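Galactose (2%) drives FUS expression in yeast precultured in raffinose; seeding density OD 0.005. Test compounds incubated 24hr at 30C and 99% humidity before absorbance at 600 nm was measured.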
TDP43 rescue: TDP-43 toxicity inhibition in yeast. TDP-43 expressing yeast growth rescue, BacTiter-Glo, 24 h. Potency, µM (titrated, usually from 46.1 µM), without a hit: at the highest dose growth rescue (activation), usual class: activators. actives 1.8% (n = 410,000). AID 652104; note: potency is the fitted concentration of half-maximal effect; % of control where 0% means no effect; nearly all actives have a fitted effect of over 50% in size
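Readout is BacTiter-Glo luminescence of cell growth, so inhibitors register as activators. TDP-43-expressing yeast at OD600=0.02 in galactose medium, after raffinose pregrowth to mid-log, were incubated with compound for 24 hr at 30 deg C.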
mIDH1 inhibitor: inhibitors of human mutant IDH1 R132H; AID 602179; O75874; Potency, µM (top dose mostly 76.6 µM), without a hit: top-dose activity change, negative = inhibition, most hits filed as inhibitors; IDH1-R132H enzyme, NADPH consumption, diaphorase/resazurin fluorescence; actives 0.093% (n = 390,000); note: potency is the fitted concentration of half-maximal effect; % is set by controls: 0 for no effect and ±100 for the full control effect; nearly all actives have a fitted effect of over 65% in size
Target sequence (O75874 whole entry R132H, stated change not applied): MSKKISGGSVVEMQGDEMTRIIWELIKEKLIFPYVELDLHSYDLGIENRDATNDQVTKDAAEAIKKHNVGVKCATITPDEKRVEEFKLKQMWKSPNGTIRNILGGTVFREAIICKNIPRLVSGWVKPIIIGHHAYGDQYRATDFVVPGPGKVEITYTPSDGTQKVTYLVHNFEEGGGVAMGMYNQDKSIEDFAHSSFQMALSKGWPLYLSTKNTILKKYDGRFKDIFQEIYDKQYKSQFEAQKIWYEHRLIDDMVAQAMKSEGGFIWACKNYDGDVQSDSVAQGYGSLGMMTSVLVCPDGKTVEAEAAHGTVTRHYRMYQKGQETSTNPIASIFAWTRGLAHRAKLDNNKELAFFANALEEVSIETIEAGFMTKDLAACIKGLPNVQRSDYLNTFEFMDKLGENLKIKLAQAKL
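IDH1-R132H (0.5 ug/mL dispensed) in pH 7.5 Tris buffer was preincubated 30 min with compound, then given a substrate mix of 0.016 mM NADPH and 2 mM alpha-KG for 80 min at room temperature; remaining NADPH was read by diaphorase/resazurin fluorescence.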
Abeta rescue: A-beta toxicity reversal in yeast | Potency, µM (top dose mostly 46.1 µM), actives largely listed as activators | yeast expressing A-beta42, growth rescue, OD600, 48 h; response scale: 0% DMSO, 100% iron-clioquinol control | actives 0.063% (n = 410,000); note: potency is the fitted concentration of half-maximal effect; nearly all actives have a fitted effect of over 55% in size
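Yeast A-beta toxicity model in growth medium with pinned compounds, 48 h at 30 C; growth read as absorbance at 600 nm. Normalized to FeCl3/clioquinol equimolar mix (positive) and DMSO (negative).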
LDHA block: blocks human lactate dehydrogenase A. activity change, % (values are at about 110 or 230 µM). purified LDHA, NADH/diaphorase-resazurin fluorescence; hits give low values. actives 0.15% (n = 480,000). P00338; in the data active = activity change below about -30%; inconclusive = mostly about -25% to -30%;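 note: plate controls were DMSO wells for no effect and wells without enzyme for full effect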
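Human LDH5 (2 nM) was incubated with 0.06 mM NADH and 0.2 mM pyruvate for 5 min at room temperature in Tris pH 7.4. Remaining NADH was coupled through diaphorase/resazurin, and resorufin fluorescence was read at 0 and 20 min.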
Resorufin autofl: interferes with resorufin fluorescence in IDH1 counter-screen; shares compounds with mIDH1 inhibitor; Resorufin detection reagent fluorescence interference, cell-free; inhibition of signal, % at 51.2 µM; 750 tested, under 10 active;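 note: 0% = wells with normal resorufin and full inhibition = wells lacking resorufin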
IDH1 WT: wild-type IDH1 (human) inhibition counterscreen | shares compounds with mIDH1 inhibitor | WT IDH1 enzyme, NADPH diaphorase/resazurin fluorescence | Potency, µM (series often up to 115 µM), for the others: at the highest dose activity change, negative = inhibition, hits mostly inhibitors | actives 9% (n = 750) | AID 623995;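 note: potency is the fitted concentration of half-maximal effect; 0% = full WT IDH1 enzyme control and full inhibition = no enzyme wells; nearly all actives have a fitted effect of over 55% in size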
Target sequence (O75874 whole entry, looked up): as the sequence (O75874 whole entry R132H, stated change not applied) above, with H132R counted along it
mIDH1 confirm: confirmation of human mutant IDH1 inhibitors; Potency, µM (highest dose often 76.6 µM), for inactives: at the highest dose activity change, negative = inhibition, hits mostly inhibitors; shares compounds with mIDH1 inhibitor; actives 83% (n = 750); IDH1 R132H enzyme, NADPH diaphorase/resazurin fluorescence; note: potency is the fitted concentration of half-maximal effect; nearly all actives have a fitted effect of over 50% in size
Numbers without * were called inactive; i = inactive; u = inconclusive; x = no result shown. Unless noted, calls come from the whole dose curve; as a rule, active = well fitted curve in the direction sought with a large enough effect; inconclusive = small, poorly fitted or top-dose-only effect, or another doubt; inactive = no such curve, though single readings can be large; an effect the other way counts as inactive or inconclusive.

SMILES	aSyn rescue	FUS yeast rescue	TDP43 rescue	mIDH1 inhibitor	Abeta rescue	LDHA block	Resorufin autofl	IDH1 WT	mIDH1 confirm
COC(=O)C1=C(c2cccc(OCc3ccccc3)c2)C[C@@H]2CC[C@H]1N2C(=O)NCc1ccc2[nH]ccc2c1	-5%	8.9µM*	-1%	-17%	i	-10	x	x	x
COc1ccc(-c2noc(=O)n2Cc2cc(C)ccc2C)cc1	30%	i	18µM*	4%	i	1	x	x	x
O=C(c1ccc2c(c1)N(Cc1ccc(F)cc1)C(=O)c1ccccc1S2)N1CCC2(CC1)OCCO2	x	i	27%	-11%	i	1	x	x	x
N#CC1(c2ccccc2)CCN(C2CC(=O)N(c3ccc(F)cc3)C2=O)CC1 (configuration not stated)	-1%	i	-1%	6%	i	-11	x	x	x
COc1cccc(NP(=O)(Oc2ccccc2)Oc2ccccc2)c1	u	x	3%	3%	i	-8	x	x	x
C=CCOC(=O)COc1cc(C)cc2oc(=O)c3c(c12)CCC3	0%	u	14µM*	5%	i	1	x	x	x
Cc1cccc(-n2c(/C=C/c3cccc4ccccc34)nc3ccccc3c2=O)c1	x	i	35µM*	-4%	i	-3	x	x	x
CCCCCc1nc2ccccc2c(=O)n1-c1ccc(C)cc1	x	i	0%	-1%	i	-5	x	x	x
CN(C)C(=O)Oc1ccc(C(=O)c2ccccc2)cc1	-9%	i	u	5%	i	-3	x	x	x
CCc1ccc2[nH]c(C)c(CCN)c2c1	x	x	x	x	x	-2	x	x	x
CC(=O)O[C@H]1CC[C@@]2(C)C(=CC[C@@H]3[C@@H]2CC[C@]2(C)C(=O)CC[C@@H]32)C1	u	i	u	-7%	i	-7	x	x	x
CCOc1ccc(CNCCc2c[nH]c3ccccc23)cc1OC	x	x	x	x	x	6	x	x	x
O=C(N/N=C/c1c(O)n(C2CCCCC2)c(=S)[nH]c1=O)c1ccccc1O	-10%	i	13%	u	i	-17	9	-5%	45µM*
